AC50 and activity, negative = inhibition data for 98 molecules are collected here from PubChem BioAssay AID1851 (National Center for Advancing Translational Sciences (NCATS), 2009).

Values joined by “and” are separate entries in the source; they are usually repeats but may differ in a detail not shown here. Identical values can stand only once. About 5,700 (36%) of roughly 16,000 compounds were called active. Inconclusive results (about 24%) are left out. The list shows a part of the results. Values without a mark were called inactive. Calls come from the whole dose curve; as a rule, active = well fitted curve in the direction sought with a large enough effect; inconclusive = small, poorly fitted or top-dose-only effect, or effect the other way; inactive = no such curve, though single readings can be large or run the other way.
% is set by controls: 0 for no effect and ±100 for the full control effect.

In this assay the target is Cytochrome P450 1A2 (Homo sapiens) (UniProt P05177). Nature of the assay: Cytochrome panel assay with activity outcomes. The note with it: recombinant CYP, pro-luciferin dealkylation, luminescence, p450-cyp1a2; series mostly up to 57.1 µM.
Chain of Cytochrome P450 1A2 (Homo sapiens) (P05177 whole entry, looked up): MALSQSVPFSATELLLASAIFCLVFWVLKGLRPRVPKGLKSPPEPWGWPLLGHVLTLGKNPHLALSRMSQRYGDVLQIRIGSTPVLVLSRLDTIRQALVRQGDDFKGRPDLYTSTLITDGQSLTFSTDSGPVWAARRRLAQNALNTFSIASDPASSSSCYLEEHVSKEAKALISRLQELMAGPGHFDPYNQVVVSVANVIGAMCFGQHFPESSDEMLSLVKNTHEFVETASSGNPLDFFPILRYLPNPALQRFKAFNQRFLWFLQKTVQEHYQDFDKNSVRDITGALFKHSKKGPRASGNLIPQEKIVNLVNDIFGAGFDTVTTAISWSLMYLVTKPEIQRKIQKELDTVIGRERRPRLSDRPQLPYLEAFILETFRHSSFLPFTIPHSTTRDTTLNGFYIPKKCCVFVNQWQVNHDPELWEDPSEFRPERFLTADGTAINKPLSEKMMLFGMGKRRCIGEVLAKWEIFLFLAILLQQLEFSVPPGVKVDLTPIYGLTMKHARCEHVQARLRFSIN
The term AC50 denotes the concentration at which the activity in the assay is half-maximal. In the case of `Brc1[nH]nc2ccccc12`, the AC50 was 1580 nM (active). Still for that read-out and setting: for `CC(C)COCC1CC2(CC(C)(c3csc(N)n3)OC2=O)C(=O)O1` (stereo not drawn) the value was “inactive”. Turning to `COc1ccc(O[C@H]2C=C[C@@H](c3ccccc3)O[C@H]2CO/N=C2/c3cc(OC)ccc3O[C@@H](c3cccc(OC)c3)[C@H]2O)cc1`, the activity, negative = inhibition is 1.3% [at 11.4 µM]. For `Nc1ncnc2c1ncn2C[C@@H](O)C(=O)O`, the activity, negative = inhibition was -12.5% [at 11.4 µM]. With `CC(C)c1ccc(Cn2ccc3c4c(N)nc(NC5CC5)nc4ccc32)cc1`, the AC50 is 1580 nM (active). Take `O=C(O)CSc1cc(-c2ccccc2)nc2ccccc12`: the activity, negative = inhibition was -4.67% [at 2.29 µM].

Regarding `Cc1noc(C)c1-c1nc(NCCN2CCOCC2)c2ccccc2n1`, the AC50 is 2510 nM (active). Turning to `O=C(c1cc(Br)ccc1O)c1cc(Br)ccc1O`, the AC50 was 1000 nM (active). As for `COc1cccc(-c2cncnc2N(C)Cc2ccco2)c1`, the AC50 is 10000 nM (active).

Turning to `CC(=O)NCCNc1nc(-c2c(C)noc2C)nc2ccccc12`, the AC50 was 1580 nM (active). On the same count and under the same terms, for `Cc1nn(CC(=O)NCCN2CCOCC2)c(C)c1[N+](=O)[O-]` the value was “inactive”; for `CCCCNC(=O)C1C2C=CC3(CN(Cc4ccccc4Cl)C(=O)C13)O2` (stereo not drawn), “inactive”. The same measure, in the same setting: for `COc1cccc2c(=O)c(C(=O)NCc3cccs3)c[nH]c12` the value was 631 nM (active); for `CCNc1ncc2nc(-c3ccc(F)cc3)c(=O)n(C)c2n1`, 501 nM (active).

For `NC(=O)c1ccccc1-c1nc(-n2ccnc2)c2ccccc2n1`, the AC50 was 2510 nM (active). As for `Cc1ccc(C)c(NC(=O)Cn2c([N+](=O)[O-])cnc2C)c1`, the AC50 result is “inactive”. Take `Cc1c(C(=O)Nc2nccs2)sc2nc(-c3cccs3)cc(C(F)(F)F)c12`: the AC50 is 1580 nM (active). In the case of `CC[C@]1(O)C[C@H]2CN(CCc3c([nH]c4ccccc34)[C@](C(=O)OC)(c3cc4c(cc3OC)N(C=O)[C@H]3[C@@](O)(C(=O)OC)[C@H](OC(C)=O)[C@@]5(CC)C=CCN6CC[C@]43[C@H]65)C2)C1`, the AC50 entry is “inactive”. The same measure, in the same setting: for `N#C/C(=C\c1cn[nH]c1-c1ccccc1)C(=O)NC1CCCCCC1` the value was 11200 nM (active); for `Nc1ccc(CCNc2ncnc3c2ncn3[C@@H]2O[C@@H](CO)[C@H](O)[C@@H]2O)cc1`, “inactive”. `COCCn1c(=O)c(-c2cccs2)nc2cnc(OC)nc21`: the AC50 is 2510 nM (active). With `C[C@@H](N1CCOCC1)[C@@](O)(c1ccccc1)c1ccccn1`, the activity, negative = inhibition was -2.48% [at 2.29 µM].

Regarding `O=c1cc(CN2CCN(c3ccc(F)cc3)CC2)c2cc3c(cc2o1)CCCC3`, the AC50 result was “inactive”. Take `CN(CC(=O)O)Cc1c(O)c(Cl)cc(Cl)c1Cl`: the activity, negative = inhibition was -0.983% [at 2.29 µM].

Regarding `NC(=O)[C@H]1CC2(CC(c3cccc(NC(=O)c4ccccc4)c3)=NO2)CN1C(=O)[C@H]1CCC(=O)N1` (stereo partly drawn), the AC50 result was “inactive”. In the case of `O=C(O)C/C(=C\c1ccco1)C(=O)O`, the activity, negative = inhibition is -11.8% [at 2.29 µM]. On to `Cc1ccccc1-c1nc(-n2ccnc2)c2ccccc2n1`, for which the AC50 was 316 nM (active). For the molecule `CNc1nc(-c2cccc(C#N)c2)nc2ccccc12`, the AC50 is 79.4 nM (active). On to `COc1cc(/C=N/NC(=O)c2cccs2)ccc1OCc1ccccc1`, for which the AC50 is 794 nM (active). On to `COC(=O)CN(c1ccc(OC)cc1)S(=O)(=O)c1c(C)noc1C`, for which the AC50 entry was “inactive”. Take `COc1ccc(/C=N/NC(=O)c2cc(-c3ccc(C)cc3C)nc3ccccc23)cc1COC(C)=O`: the AC50 entry is “inactive”. Still for that read-out and setting: for `COc1ccc2c(c1)CCCC21NC(=O)N(CC(N)=O)C1=O` (stereo not drawn) the value was “inactive”. For the molecule `CC1=CC(=C2C(=O)c3ccccc3C2=O)C=C(C)O1`, the AC50 is 200 nM (active). Still for that read-out and setting: for `O=C(c1ccccc1)N(Cc1ccco1)C1CCS(=O)(=O)C1` (stereo not drawn) the value was “inactive”; for `Cc1ccccc1CSc1nnc(-c2cccs2)n1Cc1ccco1`, 4470 nM (active).

For `CO[C@@H]1COC(=O)CC=C[C@@H](C)[C@@H]2C=C[C@H](O)[C@@H](COC(=O)[C@H](C)NC(=O)CC=C[C@H]1C)O2`, the activity, negative = inhibition is -7.89% [at 11.4 µM]. Take `Cc1sc(NC(=O)c2ccco2)c(C(c2cccnc2)N2CCCC2)c1C` (stereo not drawn): the AC50 was 14100 nM (active).

As for `CN1CCN(c2ncc3nc(-c4cccs4)c(=O)n(C[C@H]4CCCO4)c3n2)CC1`, the AC50 is 12600 nM (active).

As to `CCOc1cc(-c2noc(N)c2C#N)cc(OCC)c1OCC`, the AC50 was 141 nM (active). The same measure, in the same setting: for `COc1ccc(C[C@@H]2c3cc(OC)c(OC)cc3CC[N@+]2(C)CCC(=O)OCCCCCOC(=O)CC[N@@+]2(C)CCc3cc(OC)c(OC)cc3[C@H]2Cc2ccc(OC)c(OC)c2)cc1OC` the value was “inactive”. Turning to `Cn1c(=O)c2c(nc(C(=N)SCC(=O)O)n2C)n(C)c1=O`, the AC50 is 1260 nM (active). The same measure, in the same setting: for `O=C(Nn1cnc2ccccc2c1=O)c1ccc(F)cc1Cl` the value was “inactive”; for `Cn1cccc1C(=O)N1CCC[C@@]2(CCN(c3ccncc3)C2)C1`, 12600 nM (active). On to `CO[C@@H]1COC(=O)[C@H](COCc2ccccc2)NC(=O)C/C=C\[C@@H](C)[C@H](OC)COC(=O)[C@@H](C)NC(=O)C/C=C\[C@H]1C`, for which the activity, negative = inhibition is 3.31% [at 11.4 µM].

In the case of `CC(C)CO/N=C1/C[C@@H](O)[C@@H](O)[C@@H]2[C@@H]3C(=O)N(Cc4ccc5c(c4)OCO5)C(=O)[C@H]3CC[C@H]12`, the activity, negative = inhibition was 2.96% [at 11.4 µM]. `Cc1c(NC(=S)N/N=C/c2ccc(O)cc2)c(=O)n(-c2ccccc2)n1C`: the AC50 result was “inactive”. On to `CCSC(N)=Nc1ccc(C(F)(F)F)cc1`, for which the AC50 is 2510 nM (active). Regarding `O=C(CSc1nc2ccccc2s1)N1c2ccccc2Sc2ccc(C(F)(F)F)cc21`, the AC50 is 1120 nM (active). The same measure, in the same setting: for `CCN1CCN(c2nc(C)c3c(n2)CCCC3=O)CC1` the value was 2240 nM (active); for `Cc1ccc(C(=O)N2CCN(c3cc(=O)[nH]nc3-c3ccccc3)CC2)cc1`, “inactive”. `C/C(CCN1CCc2nc(-c3ccccc3)c(-c3ccccc3)cc2C1)=N\O[C@@H](C)c1cn([C@H](CO)Cc2ccccc2)nn1`: the activity, negative = inhibition is 1.6% [at 11.4 µM] and -0.819% [at 11.4 µM].

Regarding `Cc1cc(C)c(-c2noc(C(=O)OC(C)(C)C)c2C(=O)OC(C)(C)C)c(C)c1`, the AC50 entry is “inactive”. On the same count and under the same terms, for `COc1ncc2nc(-c3ccccc3)c(=O)n(-c3ccccc3)c2n1` the value was 2000 nM (active); for `Cc1ccccc1-n1nc2c(c1NC(=O)c1ccc(S(=O)(=O)N(C)C)cc1)CSC2`, “inactive”. As for `Cc1cnc(CNc2ncnc3ccc(-c4cccc(C#N)c4)cc23)cn1`, the AC50 is 398 nM (active).

Take `CCN(CC)N=Nc1[nH]nc2nc(C)cc(C)c12`: the AC50 was 2510 nM (active). Same read-out and setting: for `CCc1nc2cc(CC(=O)O)ccc2o1` the value was “inactive”; for `Cc1cc(NC(=O)c2ccccc2Cl)c(C(C)C)cc1O`, 3550 nM (active). Still for that read-out and setting: for `COC(=O)C1C(=O)C2=C(CC1C)NC(=O)CC2c1cccc(C)c1` (stereo not drawn) the value was “inactive”. For `OCC1CCCN(Cc2ccc(-c3ccccc3)cc2)C1` (stereo not drawn), the AC50 result is “inactive”. Same read-out and setting: for `O=S(=O)(c1ccccc1)c1cnn2c(C(F)(F)F)cc(-c3ccccc3)nc12` the value was “inactive”; for `COc1ccc2c3c([nH]c2c1)[C@@H]1C[C@@H]2[C@@H](C[C@H](O)[C@H](OC)[C@H]2C(=O)O)CN1CC3`, “inactive”. Regarding `O=C(O)Cc1ccc2ocnc2c1`, the AC50 result is “inactive”.

Regarding `CC(C)[C@H](CO)Nc1nc(Nc2cc(N)cc(Cl)c2)c2ncn(C(C)C)c2n1`, the AC50 was 501 nM (active). Still for that read-out and setting: for `O=c1c(-c2ccc(F)cc2)nc2cnc(Oc3cccc(Cl)c3)nc2n1C1CC1` the value was 316 nM (active); for `Cc1c(Cl)cccc1NC(=O)CCC(=O)NNC(=O)c1ccco1`, “inactive”. As for `O=C(COc1cccc2ccccc12)NNC(=O)c1cccs1`, the AC50 was 8910 nM (active). Still for that read-out and setting: for `COc1cccc(-c2nc(Nc3ccncc3)c3ccccc3n2)c1` the value was 794 nM (active); for `Cc1ccc(C)c(NC(=O)Cn2nnc(C(=O)Nc3c(C)cccc3C)c2N)c1`, “inactive”; for `CC1CCN(C(=O)CN(C)S(=O)(=O)c2cccc3nsnc23)CC1`, “inactive”. For `O=S(=O)(Nc1ccc(Cc2ccncc2)cc1)c1cccs1`, the AC50 was 126 nM (active). Regarding `COc1ccccc1CNC(=O)C1CC(=O)N(C2CCCC2)C1` (stereo not drawn), the AC50 result is “inactive”. On the same count and under the same terms, for `O=C(Nc1ccccc1)N1CCC2(CC1)CCN(C(=O)c1csnn1)CC2` the value was “inactive”; for `CC(C)CNC(=O)c1ccc(COc2ccc(Cl)cc2Cl)o1`, 14100 nM (active). As to `C[C@@H]1CC[C@H]2C(=O)N3[C@@H](CC[C@@H](C)[C@@H]3c3ccc(Br)cc3)C(=O)N2[C@@H]1c1ccc(Br)cc1`, the activity, negative = inhibition was -18.2% [at 11.4 µM]. For the molecule `N#Cc1cccc(-c2nc(Nc3ccccc3)c3ccccc3n2)c1`, the AC50 was 1260 nM (active). As to `COc1ncc2nc(C)c(=O)n(CCc3ccccc3)c2n1`, the AC50 is 2000 nM (active). Take `CS(=O)(=O)Nc1cccc(-c2ccc3ncnc(N4CCNCC4)c3c2)c1`: the AC50 is 12600 nM (active). Still for that read-out and setting: for `COc1cccc2cc(C(=O)CC3(O)C(=O)N(Cc4ccccc4)c4ccccc43)c(=O)oc12` (stereo not drawn) the value was 15800 nM (active).

As to `CN1C[C@H](c2ccccc2)C(O)([C@]2(c3ccccc3)CN(C)C[C@@H](c3ccccc3)C2=O)[C@H](c2ccccc2)C1` (stereo partly drawn), the activity, negative = inhibition was -5.45% [at 11.4 µM].

With `O=c1cnc2cnc(N3CCOCC3)nc2n1CCc1ccccc1`, the AC50 was 3160 nM (active).

`Cc1nc(Oc2ccc(Cl)cc2)c2oc3ccccc3c2n1`: the AC50 is 141 nM (active). Still for that read-out and setting: for `Clc1ccc(CO[C@@H](Cn2ccnc2)c2ccc(Cl)cc2Cl)cc1` the value was 100 nM (active). On to `CN[C@]1(C)[C@H]2CC[C@@H](C2)C1(C)C`, for which the activity, negative = inhibition was 0.247% [at 25.6 µM]. On to `Cc1cc(=Nc2ccc3c(c2)c(N)cc(C)[n+]3C)nc(N)n1C`, for which the activity, negative = inhibition is -5.28% [at 2.29 µM]. As for `Cc1ccc(NC(=O)/C(=C\c2cccnc2)NC(=O)c2ccco2)cc1`, the AC50 entry is “inactive”. The same measure, in the same setting: for `Cc1sc2c(c1C)c(=O)n(-c1ccccc1)c1nnc(C)n21` the value was “inactive”. With `COC(=O)[C@@]1(Cc2ccccc2)[C@H]2c3cc(C(=O)N(C)C)n(Cc4ccsc4Br)c3C[C@H]2CN1C(=O)c1ccccc1`, the AC50 result is “inactive”.

With `CCN(CC)CCNc1ccc(CO)c2sc3ccccc3c(=O)c12`, the AC50 is 126 nM (active). Still for that read-out and setting: for `Cn1c(C(F)(F)F)nc2c(=O)oc3ccccc3c21` the value was 158 nM (active); for `COc1ccc(OC)c(NC(=O)C(CC(=O)O)NCc2ccco2)c1` (stereo not drawn), “inactive”; for `N#Cc1cccc(NC(=O)N2CC[C@@]3(CCCNC3)C2)c1`, “inactive”. Still for that read-out and setting: for `CN1CCN(c2ncc3nc(-c4cc(F)cc(F)c4)c(=O)n(CCc4ccccc4)c3n2)CC1` the value was “inactive”; for `Oc1cc(O)c2c(c1)O[C@H](c1ccc(O)c(O)c1)[C@H](O)C2`, “inactive”.

`CCc1c(C)c2c(C)[nH]nc2oc1=O`: the AC50 was 5010 nM (active).

`O=C(OC1CCN(c2ccc([N+](=O)[O-])cc2)CC1)c1ccccc1`: the AC50 entry was “inactive”. Turning to `Cc1nc2sc(C#N)c(N)c2c2c1CCCC2`, the AC50 is 2000 nM (active).

For the molecule `CN(C)c1ncnc2ccc(-c3ccccc3C(F)(F)F)cc12`, the AC50 was 631 nM (active).
